# The list is not random: actives were taken first. Their share in the collection is about 15%.
# SARS PLpro yeast: inhibitors of SARS-CoV papain-like protease in yeast | S. cerevisiae expressing SARS-CoV PLpro, growth rescue | Potency, µM (top dose mostly 32.9 µM), most hits filed as activators | actives 0.19% (n = 330,000) | AID 485353; calls by dose curve; further: nearly all actives have a fitted effect of over 55% in size
# Pf growth 96h: inhibits malaria parasite growth, 96 h. P. falciparum luciferase reporter growth, 96 h. Potency, µM (titrated, usually from 28.7 µM), actives largely listed as inhibitors. actives 6.9% (n = 320,000)
#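 Parasite growth measured via integrated firefly luciferase reporter in P. falciparum. Infected erythrocytes at 2% hematocrit, 0.05% parasitemia final were treated 96 hours at 37 C under 5% CO2, and luminescence was read.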
# Sm TGR block: inhibitors of Schistosoma mansoni thioredoxin glutathione reductase; Q962Y6; purified TGR, DTNB reduction, TNB absorbance 405 nm; Potency, µM (highest dose often 114 µM), hits mostly inhibitors; actives 3% (n = 360,000); further: nearly all actives have a fitted effect of over 60% in size
#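 Kinetic colorimetric format: TGR-catalysed, NADPH-driven DTNB reduction monitored via TNB absorbance. Enzyme dispensed at 20 nM; compound exposure 15 min at room temperature before reaction start.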
# HCV inh: HCV inhibition; Huh7.5.1 HCVcc-Cre infection, luciferase reporter, 44 h; Potency, µM (doses to about 41.8 µM), actives largely listed as inhibitors; actives 3.4% (n = 340,000); AID 651820
#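 Infectious HCV cell culture screen: compound-treated cells (1,000/well, pre-plated 4 h) are infected with HCVcc-Cre at roughly 0.5 moi and grown 44 h. Infection is quantified by luciferase signal after 15 min substrate incubation at room temperature.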
# HCMV antiviral: inhibitors of human cytomegalovirus. HFF cells, HCMV-luciferase reporter, 72 h; stronger effect = lower value. activity change, negative = inhibition, % at 57.5 µM. actives 4.5% (n = 410,000). AID 1259415; in the data active means activity change below about -60%; inconclusive means no clear call, values can overlap the other calls; inactive means above about -39%
#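 Compounds were evaluated in HFFs infected with an HCMV luciferase reporter virus (MOI 1 PFU/cell). Luciferase in lysates collected 72 h post infection served as the replication measure.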
# Pf growth 48h: P. falciparum growth inhibition at 48 hours (one generation); P. falciparum luciferase growth in erythrocytes, 48 h; Potency, µM (top dose mostly 28.7 µM), usual class: inhibitors; actives 5.9% (n = 310,000); AID 504832
#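 A one-generation exposure of luciferase-tagged malaria parasites in RPMI 1640/Albumax erythrocyte culture, 37 C and 5% CO2. Inhibition is inferred from decreased luminescence after adding detection reagent.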
# A number is an active result; - = inactive; ? = inconclusive; . = no result given; ! = not confirmed by another sample; [ ] = another dose, or the depositor's remark. Unless noted, the call rests on the fitted dose curve; in most records, active means well fitted curve in the direction sought with a large enough effect; inconclusive means small, poorly fitted or top-dose-only effect, or another doubt; inactive means no such curve, though single readings can be large; an effect the other way counts as inactive or inconclusive.
SMILES,SARS PLpro yeast,Pf growth 96h,Sm TGR block,HCV inh,HCMV antiviral,Pf growth 48h
O=C(NC(NC(=S)Nc1ccccc1)C(Cl)(Cl)Cl)c1cccc(Cl)c1 (centres undefined),-,13µM,-,11µM,-78,?
S=C(Nc1ccc(Cl)cc1)N(CCCN1CCOCC1)Cc1cccs1,-,?,-,-,-,-
O=C1CN(C(=O)c2ccccc2)C(c2ccccc2)c2cc(F)ccc2N1 (centres undefined),-,?,-,-,-,-
CCOc1ccccc1NC(=S)Nc1ccc(S(N)(=O)=O)cc1,-,-,14µM,-,-,-
c1ccc2c(c1)Nc1cc3ccccc3cc1S2,-,1.9µM,-,-,-,-
COc1ccc(NC(=O)CCSCCc2ccccn2)cc1OC,-,-,-,-,-,-
O=C(Nc1cnc2ccccn2c1=O)c1ccc(Cl)cc1,-,-,-,-,-,-
O=C(O)c1ccc(C2SCC(=O)N2Cc2ccccc2)cc1 (centres undefined),-,1.65µM,-,-,-,-
CCOC(=O)C1(CC)NC(c2ccco2)C2C(=O)N(c3ccc(C)cc3)C(=O)C21 (centres undefined),-,-,45µM,-,-,-
O=C(COc1ccccc1F)N1CCN(S(=O)(=O)/C=C/c2ccccc2)CC1,-,-,-,-,?,-
Cc1c(N=C/C=C2\N(C)c3ccccc3C2(C)C)c(=O)n(-c2ccccc2)n1C,-,4.1µM,-,-,-,-
Cc1cccc(NC(=O)CSc2cn(CC(=O)N3CCCC3)c3ccccc23)c1C,.,.,-,.,-,.
NC(=O)c1ccc(C2SCC(=O)N2Cc2ccccc2)cc1 (centres undefined),-,?,-,-,-,-
CCN(CC)S(=O)(=O)c1ccc2[nH]c(=O)cc(C(=O)Nc3ccccc3N3CCOCC3)c2c1,-,-,-,-,-,-
O=C(c1sc2cc(Cl)ccc2c1Cl)N1CCN(CCc2ccccn2)CC1,-,-,-,?,-,-
O=c1[nH]c(=O)n(C(c2ccccc2)(c2ccccc2)c2ccccc2)cc1N(CCO)CCO,.,.,.,-,-,.
CCc1nc(SCC(=O)N2CCCC2)c2c(=O)n(C)c(=O)n(C)c2n1,-,-,-,.,-,-
COc1ccc(N2CCN(c3ncnc4c3nc3n4CCCCC3)CC2)cc1,.,.,-,.,-,.
CCN(CC)c1cc(C)c2cc(NC(=O)c3ccccc3F)ccc2n1,-,?,-,10µM,-79.6,10.4µM
CC(=O)Nc1ccc(S(=O)(=O)N2CCN(CC3CC4C=CC3C4)CC2)cc1 (centres undefined),-,-,-,-,?,?
CC(C)N1CCN(Cc2ccc3c(c2)OCCO3)CC1CCO (centres undefined),-,-,?,-,-,-
CCOC(C(=O)OCC(O)CN(CC)CC)(c1ccccc1)c1ccccc1 (centres undefined),-,-,-,-,-,10µM
C#CCOCCOCCOCCNc1nc(N2CCN(C(=O)CCCCCCCCCCNC(=O)[C@H]([C@@H](C)CC)n3cc(CCCCN=C(N)N)nn3)CC2)nc(N2CCN(C(=O)CCCCCCCCCCNC(=O)[C@H](CCCCN)n3cc(C[C@@H](C)CC)nn3)CC2)n1,-,5.2µM,?,?,.,9.3µM
Cn1c(=O)c2sccc2n2c(CCCC(=O)Nc3ccc(Oc4ccc(Cl)cc4)cc3)nnc12,.,.,-,.,-76,.
C=CCN(c1ccccc1)S(=O)(=O)c1ccc2[nH]cc(C(=O)NCCOC)c(=O)c2c1,-,4.7µM,-,?,-,?
SMILES,SARS PLpro yeast,Pf growth 96h,Sm TGR block,HCV inh,HCMV antiviral,Pf growth 48h
Cc1ccccc1OC(=O)c1snnc1C,.,.,-,.,-,.
Cc1ccc(N2CC(c3nnc(NC(=O)c4ccco4)s3)CC2=O)cc1C (centres undefined),.,.,-,.,-,.
Cc1cc(-c2ccccc2)nc(N/N=C/c2ccc([N+](=O)[O-])cc2)n1,-,?,?,10µM,-,-
CCOC(=O)N1CCC(NC(=O)CS(=O)(=O)Cc2nc(-c3cccc(Cl)c3)oc2C)CC1,-,?,35.5µM,?,-60.4,-
Cc1ccc(-n2c(N)c(C(=O)Nc3c(C)n(C)n(-c4ccccc4)c3=O)c3nc4ccccc4nc32)cc1,-,?,-,11µM,?,9.3µM
CN1/C(=C\C=Nc2ccccc2)C(C)(C)c2ccccc21,-,?,-,-,?,?
COc1ccc(C2=NN(C(=O)c3ccccc3)C(c3ccc(OC)c(OC)c3)C2)c(O)c1 (centres undefined),-,10µM,-,-,-,10µM
C=CCOc1ccc(C=CC(=O)c2c(O)c(OC)c(OC)c(OC)c2OC)cc1,.,.,.,?,-,.
CC(Cc1ccccn1)NC(=O)c1ccc(OC2CCN(CCc3ccccc3)CC2)cc1 (centres undefined),-,-,-,?,-,12µM
C=Cc1ccc(C2=CC(=O)C[C@H](c3ccc(OC)cc3)C2)cc1,-,-,-,-,-,-
COC(=O)C1=C(c2ccc(F)cc2F)C[C@@H]2CC[C@H]1N2C(=O)NCCOc1ccc(OC)cc1,-,-,-,-,.,10µM
CCOC(=O)C1(c2ccccc2)CCN(CCC(=O)Nc2ccc(C(=O)OC)cc2)CC1,-,9.3µM,-,?,-,5.2µM
COc1ccc(C2/C(=C(/O)c3ccccc3)C(=O)C(=O)N2c2ccccn2)c(OC)c1 (centres undefined),-,-,-,-,-,-
CC1(C(=O)NS(=O)(=O)c2ccc(Cl)s2)CCN1C(=O)c1ccc(C2CCCCC2)cc1 (centres undefined),.,.,.,.,-,.
CCOC(=O)CC(=O)CSc1ccc2nnc(-c3cccc(F)c3)n2n1,-,-,-,?,-,7.4µM
Cc1cc(-c2ccccc2)nc(N/N=C/c2ccccc2)n1,-,-,-,?,-,-
Cc1ccc(C2N(c3ccc(F)cc3)C(=O)C3CCCN32)cc1 (centres undefined),-,-,-,-,-,.
O=C(CSc1nc2scc(-c3ccco3)c2c(=O)n1-c1ccccc1)NCC1CCCO1 (centres undefined),-,.,3.16µM,-,-,-
CN(/N=C/c1ccc(O)cc1O)c1nc(-c2ccccc2)cc(-c2ccccc2)n1,-,5.22µM,-,?,-61.9,9.28µM
COc1cccc(CC(=O)n2nc(N)c3cc4ccc(OC)cc4nc32)c1,-,-,-,-,-,.
O=C(NC1CCN(S(=O)(=O)c2ccccc2F)CC1)c1cccnc1,-,-,-,-,-,-
COCCNC(=O)c1ccc(C2SCC(=O)N2Cc2ccco2)cc1 (centres undefined),-,?,22.4µM,-,-,-
Cc1ccc(S(=O)(=O)Nc2ccc3nc(-c4cccn4C)[nH]c3c2)cc1,-,.,-,11.2µM,-,?
O=C(c1ccoc1)N1CCN(c2cc(-c3ccccc3)nc3cc(-c4ccc(Br)cc4)nn23)CC1,.,.,.,.,-63,.
CC#CC(=O)N1CCCC(Cc2cccc(OC)c2)(C(=O)OCC)C1 (centres undefined),-,6.6µM,-,-,-,?
SMILES,SARS PLpro yeast,Pf growth 96h,Sm TGR block,HCV inh,HCMV antiviral,Pf growth 48h
CCC1CCCCN1CCCNC(=O)c1cn(CC)c2ccc(S(=O)(=O)N(C)C3CCCCC3)cc2c1=O (centres undefined),-,?,-,?,-69!,?
O=[N+]([O-])c1cc2c(ccc3occc32)o1,.,.,.,.,-73,.
CN1C(=O)C(=Cc2ccc(Sc3ccccc3)o2)C(=O)N(C)C1=O,-,-,?,-,-,-
COCCN(C(=O)c1cc(-c2ccco2)nc2ccccc12)c1c(N)n(Cc2ccccc2)c(=O)[nH]c1=O,-,.,.,-,-69,.
CCn1cc(/C=C(\NC(=O)c2cc(OC)c(OC)c(OC)c2)C(=O)NCCCn2ccnc2)c2ccccc21,.,.,-,.,-104,.
Cc1ccc(C(=O)O)cc1NC(=S)NCCc1ccccc1,-,?,-,-,-,-

# From PubChem
